PRMT1 FP inh: blocks human protein arginine methyltransferase 1; Q99873; AID 652257; recombinant PRMT1, activity-based probe fluorescence polarization; inhibition, % at 2.79 µM; actives 1.3% (n = 370,000);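 active = inhibition above about 21% made by adding two undisclosed values, limit read from the data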
Target sequence (Q99873 whole entry, looked up): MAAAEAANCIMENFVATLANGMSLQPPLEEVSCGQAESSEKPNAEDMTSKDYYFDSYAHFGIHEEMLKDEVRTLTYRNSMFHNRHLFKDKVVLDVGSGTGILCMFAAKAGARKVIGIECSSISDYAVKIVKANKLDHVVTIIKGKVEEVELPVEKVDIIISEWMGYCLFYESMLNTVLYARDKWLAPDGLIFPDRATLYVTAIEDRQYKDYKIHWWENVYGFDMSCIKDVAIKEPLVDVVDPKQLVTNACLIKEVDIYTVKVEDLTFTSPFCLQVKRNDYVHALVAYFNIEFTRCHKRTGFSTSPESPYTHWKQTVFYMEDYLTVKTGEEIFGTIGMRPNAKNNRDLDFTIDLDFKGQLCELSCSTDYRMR
rCAG RNA binder: molecules binding r(CAG) RNA repeats | AID 651821 | inhibition, % at 3 µM | r(CAG) RNA repeat, TO-PRO-1 dye displacement fluorescence | actives 1.3% (n = 370,000);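 active = inhibition above the plate cutoff, the mean of all test compounds on that plate plus 3 SD, cut at about 35% in these data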;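 also: 0% = DMSO alone and 100% = 100 µM mitoxantrone as full dye displacement; higher means more dye released from RNA so lower well fluorescence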
LANA-H2A inh: blocks KSHV LANA binding to histone H2A/H2B; cell-free LANA-H2A/H2B peptide, fluorescence polarization; inhibition, % (test concentration not listed); actives 0.6% (n = 320,000); in the data active = inhibition mostly above about 10%, no sharp cut-off; inactive = mostly below about 6.7%
Rtt109 Vps75: inhibitors of Candida albicans Rtt109/Vps75 histone acetyltransferase; purified Rtt109/Vps75, ThioGlo CoA-SH fluorescence, 4 h; inhibition, % at 34.9 µM; actives 0.16% (n = 330,000);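 active = inhibition of at least 50% in every replicate; inconclusive = best replicate reaches 50% inhibition but some replicates fall short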
ABHD5 PLIN5 PPI: ABHD5-PLIN5 protein interaction inhibition; Q00G26+Q8WTS1; Split G. princeps luciferase complementation, luminescence, 4 h; inhibition, % at 4 µM; actives 0.78% (n = 360,000); AID 602281;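 active = inhibition above the mean inhibition across every tested compound plus 3 SD, cut at about 22% in these data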;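 also: 0% = DMSO only wells and the 100% control is not disclosed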
ALR inh: human ALR oxidase inhibition via reduced H2O2. P55789. purified ALR, DTT oxidation, H2O2 HRP-luminol luminescence. inhibition, % (test concentration not listed). actives 3.8% (n = 290,000);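 active = mean replicate inhibition above about 79%, with every replicate also reaching it, limit read from the data; inconclusive = only one of the two criteria met; inactive = mean below limit and not every replicate reaching it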
PRMT1 confirm: PRMT1 (human) inhibition, FP confirmation; recombinant His-PRMT1, activity-based probe fluorescence polarization; actives 42% (n = 3,300); shares compounds with PRMT1 FP inh; AID 687036; inhibition, % at 2.79 µM;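 active = mean inhibition across replicates above the hit cutoff derived for the earlier primary screen, cut at about 22% in these data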
* hit, by the source's call; u = inconclusive; x = no result shown. Most compounds without a hit are left out; they make up all but 5.9% or so of the library.

SMILES | PRMT1 FP inh | rCAG RNA binder | LANA-H2A inh | Rtt109 Vps75 | ABHD5 PLIN5 PPI | ALR inh | PRMT1 confirm
CCc1nnc(N/N=C/c2ccc(O)c(OC)c2)n1N | 0.3 | -0.9 | 0.2 | 3.3 | -29.4 | x | x
CC1(C(=O)NS(=O)(=O)Cc2cccc(Cl)c2)CCN1C(=O)CCc1ccccc1 (stereo not drawn) | -1.0 | 21.4 | x | x | 4.2 | x | x
S=C1SCN(Cc2ccccn2)CN1Cc1ccco1 | 29.7* | 7.1 | 2.4 | 4.7 | 4.2 | 2.6 | 12.9
COc1ccc2c(c1)c(C(=O)O)c(C)n2-c1ccccc1 | -4.4 | 3.5 | 4.0 | 1.4 | 0.4 | 0.4 | x
Cc1ccc2nc(/C(C#N)=C/c3ccc(-c4cccc([N+](=O)[O-])c4)o3)[nH]c2c1 | -3.3 | 10.4 | 1.1 | 0.5 | 4.4 | -9.4 | x
Cc1ccc(NC(=O)CSC(N)=O)cc1Cl | 28.4* | 2.6 | -1.4 | u | -18.2 | 99.5* | 89.2*
COC(=O)[C@H](C)NC(=O)[C@@H]1CC=C[C@@H]2CCN(CCc3ccccc3)C(=O)[C@@H]21 | -3.0 | x | x | x | x | x | x
CN(O)/C=C1\C(=O)Nc2ccccc21 | 15.2 | 1.0 | -0.5 | 5.7 | -33.6 | u | x
COc1ccc(N2C(=O)CC(SCCc3nc4ccccc4[nH]3)C2=O)cc1 (stereo not drawn) | 26.3* | 2.9 | 2.3 | 0.2 | -5.0 | -7.8 | -1.7
CCOC(=O)/C(N=Nc1sc(C(=O)OCC)c(C)c1C(=O)OCC)=C(\C)O | x | x | -4.8 | x | x | 41.3 | x
COc1ccc(C(=O)N2CCN(Cc3ccc4c(c3)OCO4)CC2)cc1OC | 0.3 | -5.6 | -2.1 | -1.5 | 6.5 | -9.6 | x
CC(C)N1Cc2nnn(Cc3ccccc3)c2-c2cc(F)ccc2S1(=O)=O | -1.9 | -2.3 | x | x | x | x | x
COc1ccc(C(=O)NC(=S)NC2CCSC2=O)cc1 (stereo not drawn) | 29.0* | 3.2 | -0.5 | 1.2 | -5.7 | 6.1 | 6.5
Oc1ccccc1/C=N/c1c(-c2ccco2)nc2ccccn12 | 26.9* | 7.2 | -0.8 | -5.6 | 1.7 | 10.9 | 5.8
O=C1/C(=C/c2cccc([N+](=O)[O-])c2)Oc2cc(O)ccc21 | 0.7 | 7.2 | 6.6 | -16.7 | 7.3 | 5.3 | x
CCCCn1c(N)c(N(CCC(C)C)C(=O)CSc2nc3ccccc3n2C)c(=O)[nH]c1=O | 26.7* | 0.2 | x | 11.7 | -0.5 | x | 18.7
O=C(Nc1ccccc1N1CCCC1)c1cccc(S(=O)(=O)N2CCOCC2)c1 | -1.3 | 2.8 | 2.3 | 3.3 | -3.7 | 54.8 | x
O=C(Nc1ccc(S(=O)(=O)NC2=NCCCCC2)cc1)c1cccs1 | 69.8* | 0.5 | -2.3 | -0.1 | 4.8 | x | -3.7
NC(=O)SCC(=O)Nc1ccc(Cl)c(Cl)c1 | 49.2* | 6.9 | 1.3 | -1.5 | -18.2 | 98.5* | 94.1*
Cc1ccc2c(c1)[C@H]1[C@H](CO2)[C@H](c2ccccc2)[C@]2(C)C(=O)N(Cc3ccc(F)cc3)CC(=O)N12 | 38.2* | -166.9 | 3.5 | -3.4 | -4.9 | 1.8 | 10.8
COc1ccc(OC)c(-c2cc(C3CCN(c4cc(Cl)nc(N)n4)CC3)[nH]n2)c1 | 40.3* | -0.1 | 0.8 | -3.9 | -1.7 | 0.0 | -0.9
Cc1nn(C)cc1/C=C1\SC(=S)NC1=O | 1.6 | -1.4 | -0.4 | 4.9 | 1.8 | -0.8 | x
O=C(NCc1ccccn1)c1cccc(S(=O)(=O)Nc2ccc(SC(F)F)cc2)c1 | 78.0* | 18.2 | -5.5 | 16.1 | -0.7 | 97.6* | 40.4*
CCCCN1C(=O)CC(SC2CC(=O)N(CCCC)C2=O)C1=O (stereo not drawn) | 57.4* | -1.6 | x | 0.7 | -0.9 | x | 16.8
CCCCn1c(=O)[nH]c2nc3cc(N)ccc3nc2c1=O | 149.2* | -257.8 | 84.8* | -5.6 | -40.2 | 16.5 | 143.2*
N#CC1=C(SCC(=O)c2ccccc2)NC2=C(C(=O)CCC2)C1c1ccco1 (stereo not drawn) | 34.8* | 18.1 | -3.6 | 4.8 | 0.4 | 87.5* | 2.6
Cc1nc2ccc(C(=O)Nc3ccc4c(c3)OCC(=O)N4)cn2c1N(C)C(=O)CCc1ccccc1 | 1.9 | 0.8 | x | x | 6.6 | x | x
COC(=O)[C@]12C[C@H](CC(=O)NCc3cccc(C(F)(F)F)c3)C(=O)N(Cc3ccc(Cl)cc3Cl)C1=C[C@H](C(C)C)O[C@@H]2C1CC1 | 0.4 | 1.9 | x | x | x | x | x

Source: PubChem BioAssay
